The values that follow come from ChEMBL document CHEMBL3988442, “University of Dundee, Small-Polar-MMV Screening Library” (2021).

The whole screen tested about 48,000 compounds, of which about 13,000 (27%) showed an effect of 50% or more. Some of the results follow.

The experiment relates to Wolbachia pipientis. Put plainly: Anti-Wolbachia Cell-Based Screen. Set-up: scale not given: in the data most compounds retested in dose-response had high values. Particulars: 5 µM. It is filed as functional.
On to `CC(=O)N(Cc1ncc(C)o1)C1CCN(Cc2ccncc2Cl)C1` (centres undefined), for which the “Percent Effect” value is given as -1.852%. Next, `CC(C)CCC1=NC2(CCN(C(=O)CN3CCCC3=O)CC2)C(=O)N1`: 0.2617%; `CCOC(C)c1noc(CN(C)C(=O)c2cc3ccccn3c2)n1` (centres undefined): 5.368%.

In the case of `CS(=O)(=O)NC[C@@H]1OC[C@H]2CN(C(=O)c3ccc[nH]3)CC[C@H]21`, the “Percent Effect” value is -14.53%. Next, `CC(C)Cn1ccc2c(NC(=O)c3n[nH]c4c3CCC4)cccc21`: 106.4%; `Cc1nc(CNC(=O)CCCc2cccs2)no1`: -18.16%.

`CN(C)c1ncccc1CNC(=O)N(Cc1ccccc1F)C1CC1`: the “Percent Effect” value is recorded as 8.051%. Next, `CCOCC1CN(S(=O)(=O)N(C)C)Cc2cnn(CC)c21.O=C(O)C(F)(F)F` (centres undefined): -6.757%. With `Cn1cnc2c(N3CCCC3)nc(C3CCN(CC4CC4)CC3)cc21.O=C(O)C(F)(F)F.O=C(O)C(F)(F)F` the figure was -3.967%; with `O=C(CCCc1nc2ccccc2[nH]1)N1CCCC1c1ccccn1` (centres undefined), -11.11%; with `CN1CCN(C(=O)CCC(=O)c2cccs2)Cc2ccccc21`, -12.13%. With `COc1ccc(C(=O)Nc2cccc(C(N)=O)c2)c(OC)n1` the figure was 132%; with `CN1CC(NC(=O)CCOc2cccc(Cl)c2)CC1=O` (centres undefined), -1.154%. Regarding `Cc1cc(-c2cnc(NC3CCCC3)nc2-c2ccc(C)o2)on1`, the “Percent Effect” value is 122.4%.

For `CCNC(=O)NC1CCCN(c2ccc(C)cc2)C1=O` (centres undefined), the “Percent Effect” value is -8.82%. In the case of `CC(=O)NC(C)C1=CCCN(Cc2ccc(C(=O)O)cc2)C1` (centres undefined), the “Percent Effect” value was -17.16%. Turning to `Cc1ccccc1C(=O)NC[C@@H]1CCN(C(=O)c2cscn2)C[C@H]1O`, the “Percent Effect” value stood at 3.097%. Next, `Cc1ccccc1OCCC(=O)OC(C)C(=O)Nc1sccc1C(N)=O` (centres undefined): 15.81%; `CC(C)Nc1nc2c(cc1C(=O)NCC1CC1)CCN(C)CC2.O=C(O)C(F)(F)F.O=C(O)C(F)(F)F`: 0.01551%. Next, `CC(=O)Nc1cccc(C(C)NCC2CCS(=O)(=O)CC2)c1` (centres undefined): 10.2%; `Cc1ccc(-c2c(C(=O)NC3CCN(C)CC3)csc2C)cc1`: 4.532%; `O=C(NCc1ccncc1)C1CN(c2nc3ccccc3s2)CCN1` (centres undefined): 6.015%. Turning to `Cc1ccsc1CN(C)Cc1ncccc1C(=O)O`, the “Percent Effect” value worked out at 8.285%. With `CCOCc1nc2c(c(N3CC=CC3)n1)CCN(CC1CC1)CC2` the figure was -17.04%; with `CN1CCN(CC[C@@H]2CC[C@H](O)[C@@H](C(=O)Nc3ccccc3)O2)CC1`, -5.857%; with `COC(=O)CNC(=O)c1cccc(C(=O)N(C)c2ccccc2)c1`, -13.83%. With `Cc1noc(C)c1CNc1cccc(C(=O)N2CCCC(O)C2)c1` (centres undefined) the figure was 6.213%; with `Clc1ccc(N2CCN(CCCN3CCCCC3)CC2)nc1`, -9.016%; with `Cc1c(-c2c(-c3ccccc3)ncn2[C@H](CO)C(=O)O)cnn1C`, -0.2965%. With `Cc1ccc(NC(=O)Nc2cnc(N3CCN(C)CC3)nc2)cc1` the figure was 130.1%.

As for `COc1cccc(C(=O)N2C[C@@H](CN(C)CCO)[C@@H](CO)C2)c1C`, the “Percent Effect” value worked out at -4.304%. With `CCn1c(C)nnc1CN(C)C1CCN(CCc2ccncc2)C1` (centres undefined) the figure was 1.632%; with `CNC(=O)CN(C)C(=O)Cc1csc(C(C)C)n1`, -0.57%; with `NS(=O)(=O)CCNC(=O)c1cc(Br)c2c(c1)OCCO2`, 3.55%. Consider `O=C(c1cc(C2CC2)on1)N1C[C@H]2CC[C@](O)(c3ccccc3F)[C@H]2C1`, for which the “Percent Effect” value was 127.6%.

For the molecule `CC(=O)N1CCC2(CC1)CC(C(C)C)=NO2`, the “Percent Effect” value worked out at 118.9%. With `Cc1c(F)cc(C(=O)O)cc1S(=O)(=O)Nc1cccc(C(F)F)c1` the figure was -21.42%; with `CCc1[nH]c2c(CNC(=O)C3CCS(=O)(=O)CC3)cc(C)cc2c1C`, -6.161%.

On to `CC1CCN(C(=O)CSCc2nc(C3CC3)no2)CC1`, for which the “Percent Effect” value is on record as 2%. Regarding `COc1ccc(C(C(=O)O)N(C)CCN2CCOCC2)c(C)c1` (centres undefined), the “Percent Effect” value is reported as 5.185%. With `COc1ccc(CC(=O)N2Cc3nccn3CC(CN(C)C)C2)cc1.O=C(O)C(F)(F)F` (centres undefined) the figure was 100.3%; with `c1ccc2oc(N3CCCC3Cn3cncn3)nc2c1` (centres undefined), 106.1%; with `O=C(NCCn1ccnc1)c1csc2c1CCCC2`, 1.844%.

As to `CS(=O)(=O)N(Cc1ccon1)c1ccc2c(c1)OCO2`, the “Percent Effect” value worked out at -10.09%. Next, `O=C(NC1CC1)c1cnc2n1CCCC2`: 4.998%; `Cc1cc(C)n(C2CCCN(C(=O)CN(C)c3cnccn3)C2)n1` (centres undefined): -4.644%; `COCC(=O)N1CCN(C)C(=O)C(Cc2ccc(-c3cccs3)cc2)C1` (centres undefined): 126.7%.

Regarding `Cc1c(C(C)NCc2cnn(C)c2)cnn1-c1ccccc1` (centres undefined), the “Percent Effect” value is reported as 2.501%. Turning to `CS(=O)(=O)N[C@@H]1CCN(Cc2cccnc2)[C@H]1Cc1ccccc1.O=C(O)C(F)(F)F.O=C(O)C(F)(F)F`, the “Percent Effect” value is listed as 1.711%.

Turning to `CCOc1cc2c(cc1CN1CCC3(CC1)CNC(=O)C3)CCC2`, the “Percent Effect” value worked out at 89%.

`C[C@@H]1CN(C2CCCCC2)CC[C@@]1(O)C1CCOCC1`: the “Percent Effect” value is 98.71%. With `Cc1ccn(-c2ccccc2NCc2ncc[nH]2)n1` the figure was -9.69%; with `CC(C)c1nnc2n1CCN(CC(=O)Nc1sccc1C#N)C2`, -2.717%. As for `COc1c(C2CCCN2C(=O)c2ccnc(C)n2)c(C)nn1C` (centres undefined), the “Percent Effect” value is 135.1%. As to `CN(CC(=O)N1CCCC1c1noc(C2CC2)n1)Cc1ccccc1` (centres undefined), the “Percent Effect” value amounted to 125%. Next, `CC1CCN(CCNC(=O)c2ccn(-c3ccccc3)n2)CC1`: 84.83%. With `O=C(NC1CCCN(c2ccc(OC(F)F)cc2)C1)c1cnc[nH]1` (centres undefined) the figure was -8.702%; with `O=C(c1cccnc1)N1CCc2onc(CN3CCCC3)c2C1`, -1.696%. As to `COCCC(=O)N1CCC(c2ncncc2-c2ccnc(N)c2)C1` (centres undefined), the “Percent Effect” value was 107.7%.

In the case of `CNC(=O)[C@@H]1[C@@H](c2ccccc2)CN2CCN(Cc3cc(C)no3)C[C@H]12`, the “Percent Effect” value is recorded as 101.2%. Take `O=C(CNc1ccc(OC2CCOC2)cc1)NCc1ccco1` (centres undefined): the “Percent Effect” value stood at 104.1%.

With `CC[C@H](C)[C@H](N)C(=O)Nc1nc(-c2cnc(N(C)CCO)nc2)cs1`, the “Percent Effect” value came to 103.7%. With `CC1c2ncc(Cn3cccn3)n2CCN1Cc1ccccn1.O=C(O)C(F)(F)F.O=C(O)C(F)(F)F` (centres undefined), the “Percent Effect” value was found to be 102.5%. With `Cc1nnc2ccc(N3CCN(Cc4nccn4C)CC3)nn12`, the “Percent Effect” value is on record as -5.258%. `Cc1nc(C(NC(=O)CC(F)(F)F)c2ccc(Cl)cc2)no1` (centres undefined): the “Percent Effect” value came to 0.7806%. With `CCNc1cc2c(nn1)CCN(C(=O)Cc1ccc3c(c1)CCO3)C2` the figure was -18.57%; with `Cc1cc(CN(C)C(=O)c2ccc(Cl)c(S(C)(=O)=O)c2)no1`, -0.7928%.

`CCCN(C1CCc2ccccc2C1)S(C)(=O)=O` (centres undefined): the “Percent Effect” value is listed as -12.4%. With `Cc1nc([C@H]2C[C@H]3CN(C(=O)c4ccoc4C)CC[C@@H]3O2)no1` the figure was -4.157%. Next, `Cc1cccc(CN(Cn2nc(C)c3c(C)onc3c2=O)C2CC2)c1`: -8.073%; `COC(=O)c1cccc(CN(C)Cc2ncnn2C)c1C#N`: -234%. Next, `CN(Cc1ccco1)C(=O)CN1CCc2ccccc2C1`: -0.07899%; `OC(COCc1cccs1)CN1CCC(c2ccn[nH]2)CC1` (centres undefined): -8.119%. For the molecule `Cn1cnc2c1C(COCC1CC1)CN(c1ncccn1)C2.O=C(O)C(F)(F)F.O=C(O)C(F)(F)F` (centres undefined), the “Percent Effect” value worked out at 100.9%.
